Measurements as given in PubChem BioAssay (Tox21).
Results filed as inconclusive are left out. The source made the active and inactive calls. Unless noted, the call rests on the fitted dose curve; in most records, active means well fitted curve in the direction sought with a large enough effect in the repeat runs; inconclusive means weak or mixed curves; inactive means no such curve, though single readings can be large; an effect the other way counts as inactive or inconclusive.

Legend:
[1] = qHTS assay to identify small molecule agonists of the estrogen receptor beta (ER-beta) signaling pathway - cell viability counter screen (AID 1259380); further: nearly all actives have a fitted effect of over 30% in size; further: potency means the concentration at half of the fitted maximal effect
Procedure, shortened: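 Cell viability counter screen: CellTiter-Glo luminescence (30 min, room temperature) measured in the same wells as the beta-lactamase readout, after 16 hr compound exposure at 37C of ER-beta-bla HEK293T cells in 2% charcoal-stripped FBS medium.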

[2] = qHTS assay to identify small molecule antagonists of the estrogen receptor beta (ER-beta) signaling pathway - cell viability counter screen (AID 1259382); further: nearly all actives have a fitted effect of over 55% in size; further: potency means the concentration at half of the fitted maximal effect
Procedure, shortened: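 Cytotoxicity was measured in the same wells by CellTiter-Glo luminescence after 30 min at room temperature. Cells were ER-beta-bla HEK293T in charcoal-stripped serum, given compound together with 1 nM E2 and incubated 16 h at 37C.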

[3] = qHTS assay to identify small molecule agonists or antagonists of the thyroid stimulating hormone receptor (TSHR) signaling pathway - wild type cell line counter screen (AID 1259384; calls by dose curve)
Procedure, shortened: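 Wild-type Hek293 cells, 800/well, 18 h at 37C, then compound with Ro20-1724 for 30 min RT. cAMP by HTRF (cAMP-d2/anti-cAMP cryptate), 1 h RT, fluorescence read. 15 concentrations, triplicates.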

[4] = biological target: Thyrotropin receptor (Homo sapiens) (UniProt P16473); experiment: qHTS assay to identify small molecule antagonists of the thyroid stimulating hormone receptor (TSHR) signaling pathway (AID 1259385; calls by dose curve; further: nearly all actives have a fitted effect of over 20% in size; further: potency means the concentration at half of the fitted maximal effect)
Procedure, shortened: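 TSHR-HEK293 cells (800/well) plated 18 h, then compounds with Ro20-1724 and TSH at 1.5 ng/mL final, 30 min at room temperature. cAMP quantified by HTRF (cAMP-d2/anti-cAMP-cryptate, 1 h); 15 concentrations in triplicate.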

[5] = qHTS assay to identify small molecule agonists of the estrogen receptor alpha (ER-alpha) signaling pathway in the presence of an antagonist - cell viability counter screen (AID 1259386); further: nearly all actives have a fitted effect of over 30% in size; further: potency means the concentration at half of the fitted maximal effect
Procedure, shortened: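 Compounds tested at 15 concentrations for 22 h at 37C alongside 10.0nM (final) ICI-182,780 antagonist, in VM7Luc4E2 cells grown in phenol red-free, charcoal-stripped medium. Viability read by CellTiter-Fluor fluorescence after 1 h reagent incubation.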

[6] = biological target: Progesterone receptor (Homo sapiens) (UniProt P06401); experiment: qHTS assay to identify small molecule agonists of the progesterone receptor (PR) signaling pathway (AID 1346784; calls by dose curve; further: nearly all actives have a fitted effect of over 30% in size)
Procedure, shortened: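 Compounds were tested for PR agonism in HEK 293T cells bearing a beta-lactamase gene under UAS control. Treatment lasted 16 hr at 37C; signal came from fluorescence of a FRET substrate.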

[7] = qHTS assay to identify small molecule antagonists of the progesterone receptor (PR) signaling pathway - cell viability counter screen (AID 1346798); further: nearly all actives have a fitted effect of over 50% in size; further: potency means the concentration at half of the fitted maximal effect
Procedure, shortened: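 Following a 4 hr attachment, PR-UAS-bla HEK293T cells in charcoal-stripped FBS medium were exposed to compounds with R5020 for 16 hr; CellTiter-Glo was added and luminescence read after 30 min at room temperature.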

[8] = qHTS assay to identify small molecule agonists of the progesterone receptor (PR) signaling pathway - cell viability counter screen (AID 1346799; calls by dose curve; further: nearly all actives have a fitted effect of over 45% in size; further: potency means the concentration at half of the fitted maximal effect)
Procedure, shortened: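 Here, 3,000 PR-UAS-bla HEK293T cells per well were treated with compounds for 16 hr after a 6 hr preincubation at 37C and 5% CO2; cell viability is the CellTiter-Glo luminescence signal.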

[9] = qHTS assay to identify small molecule agonists of the TGF-beta/Smad signaling pathway (AID 1346859; active means well fitted activation curve with a large enough effect in the signal ratio in the repeat runs, not every such curve was filed as active; the % refers to the signal ratio; further: series mostly up to about 77 µM)
Procedure, shortened: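 Each well held 4,000 SBE-bla HEK 293T cells incubated overnight before compound addition; 5 hr later the cleavable FRET substrate went on for 2 hr at room temperature, and fluorescence was read at two emissions.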

[10] = biological target: Thyrotropin-releasing hormone receptor (Homo sapiens) (UniProt P34981); experiment: qHTS assay to identify small molecule antagonists of the thyrotropin-releasing hormone receptor (TRHR) signaling pathway (AID 1346877; active means well fitted inhibition curve with a large enough effect in the repeat runs, not every such curve was filed as active; further: series mostly up to about 51 µM)
Procedure, shortened: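 Antagonist mode: after a 5 min room-temperature compound exposure, cells were stimulated with 1 nM (final) TRH. Dye-loaded TRHR-HEK293 cells were used, and calcium-dependent fluorescence was followed for 3 min, with 15-point titrations run in triplicate.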

[11] = Human pregnane X receptor (PXR) small molecule agonists, qHTS cell viability counter screen (AID 1346977); further: nearly all actives have a fitted effect of over 50% in size; further: potency means the concentration at half of the fitted maximal effect
Procedure, shortened: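 Tox21 qHTS format; PXR-Luc HepG2, 2,000/well, charcoal-stripped FBS 5%. Cpd exposure 24hr. Read: CellTiter-Fluor fluorescence, multiplexed with luciferase.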

[12] = Caspase-3/7 induction in HepG2 cells by small molecules, qHTS assay (AID 1346978); further: nearly all actives have a fitted effect of over 15% in size; further: potency means the concentration at half of the fitted maximal effect
Procedure, shortened: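 Wild-type HepG2 cells, 2,000/well, settled 5 hr at 37 C and 5% CO2, then compound-treated for 17 hr; caspase-3/7 activity read by luminescent Caspase-Glo 3/7 after 30 min at room temperature.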

[13] = Caspase-3/7 induction in CHO-K1 cells by small molecules, qHTS cell viability counter screen (AID 1346979); further: nearly all actives have a fitted effect of over 35% in size; further: potency means the concentration at half of the fitted maximal effect
Procedure, shortened: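 CellTiter-Fluor viability check, qHTS format: wild-type CHO-K1, 16hr compound treatment, 1hr reagent incubation, fluorescence read.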

[14] = biological target: Estrogen receptor (Homo sapiens) (UniProt P03372); experiment: qHTS assay to identify small molecule agonists of the estrogen receptor alpha (ER-alpha) signaling pathway in the presence of an antagonist (AID 1259383; calls by dose curve; further: nearly all actives have a fitted effect of over 15% in size; further: potency means the concentration at half of the fitted maximal effect; on activation: top concentration of the series differs between compounds)
Procedure, shortened: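 Agonist-mode confirmation run in the presence of 10.0nM (final) ICI-182,780 antagonist. The reporter was ERE-driven luciferase in VM7Luc4E2 cells, grown in charcoal-stripped serum. Cells were exposed to 15-concentration compound series for 22hr, then ONE-Glo luminescence was read.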

[15] = biological target: Progesterone receptor (Homo sapiens) (UniProt P06401); experiment: qHTS assay to identify small molecule antagonists of the progesterone receptor (PR) signaling pathway (AID 1346795; active means well fitted inhibition curve with a large enough effect in the signal ratio in the repeat runs, not every such curve was filed as active; the % refers to the signal ratio; further: potency means the concentration at half of the fitted maximal effect)
Procedure, shortened: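 In HEK293T cells bearing the PR-UAS-bla reporter, compound effects on promegestone-driven (1 nM) beta-lactamase expression are assessed after 16 hr using a fluorescent FRET substrate incubated 2 hr at room temperature.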

[16] = qHTS assay to identify small molecule antagonists of the TGF-beta/Smad signaling pathway - cell viability counter screen (AID 1346824); further: nearly all actives have a fitted effect of over 50% in size; further: potency means the concentration at half of the fitted maximal effect
Procedure, shortened: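 SBE-bla HEK 293T cells, incubated overnight, then compound plus 0.25 ng/mL TGF-beta1 (stock added) for 5 hr at 37 C. Viability was read in the same wells by CellTiter-Glo luminescence after 30 min at room temperature.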

[17] = qHTS assay to identify small molecule agonists of the TGF-beta/Smad signaling pathway - cell viability counter screen (AID 1346829); further: nearly all actives have a fitted effect of over 45% in size; further: potency means the concentration at half of the fitted maximal effect
Procedure, shortened: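 Here the cytotoxicity of library compounds is measured in SBE-bla HEK 293T cells treated for 5 hr, using CellTiter-Glo added to wells already read for the beta-lactamase reporter.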

[18] = biological target: Androgen receptor (Homo sapiens) (UniProt P10275); experiment: qHTS assay to identify small molecule agonists of the androgen receptor (AR) signaling pathway in the presence of an antagonist (AID 1259381; calls by dose curve; further: nearly all actives have a fitted effect of over 15% in size; further: potency means the concentration at half of the fitted maximal effect)
Procedure, shortened: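 Agonist-mode confirmation run against 3.0 uM final nilutamide: compounds titrated at 15 concentrations onto MDA-kb2 MMTV-luciferase reporter cells. Luminescence measured with ONE-Glo following 16 hr incubation, 37C, 0% CO2.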

[19] = biological target: Thyrotropin-releasing hormone receptor (Homo sapiens) (UniProt P34981); experiment: qHTS assay to identify small molecule agonists of the thyrotropin-releasing hormone receptor (TRHR) signaling pathway (AID 1346891; calls by dose curve; further: series mostly up to about 58 µM)
Procedure, shortened: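 Screening of agonists relied on calcium signalling in HEK293 cells expressing human TRHR: dye loading 2 h at 37 °C preceded compound addition and a 3-min fluorescence time course.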

Measured: Potency

Thyrotropin-releasing hormone receptor (Homo sapiens), sequence (P34981 whole entry, looked up): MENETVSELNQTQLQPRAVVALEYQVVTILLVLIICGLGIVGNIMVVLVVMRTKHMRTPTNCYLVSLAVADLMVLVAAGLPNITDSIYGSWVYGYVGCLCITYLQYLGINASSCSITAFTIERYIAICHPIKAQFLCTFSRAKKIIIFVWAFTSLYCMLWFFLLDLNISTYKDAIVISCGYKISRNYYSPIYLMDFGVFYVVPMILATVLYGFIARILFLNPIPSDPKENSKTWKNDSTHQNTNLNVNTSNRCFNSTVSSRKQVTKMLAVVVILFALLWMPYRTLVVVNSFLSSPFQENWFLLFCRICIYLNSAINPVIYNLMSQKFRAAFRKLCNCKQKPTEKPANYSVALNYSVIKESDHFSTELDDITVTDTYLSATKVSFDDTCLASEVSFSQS
Estrogen receptor (Homo sapiens), sequence (P03372 whole entry, looked up): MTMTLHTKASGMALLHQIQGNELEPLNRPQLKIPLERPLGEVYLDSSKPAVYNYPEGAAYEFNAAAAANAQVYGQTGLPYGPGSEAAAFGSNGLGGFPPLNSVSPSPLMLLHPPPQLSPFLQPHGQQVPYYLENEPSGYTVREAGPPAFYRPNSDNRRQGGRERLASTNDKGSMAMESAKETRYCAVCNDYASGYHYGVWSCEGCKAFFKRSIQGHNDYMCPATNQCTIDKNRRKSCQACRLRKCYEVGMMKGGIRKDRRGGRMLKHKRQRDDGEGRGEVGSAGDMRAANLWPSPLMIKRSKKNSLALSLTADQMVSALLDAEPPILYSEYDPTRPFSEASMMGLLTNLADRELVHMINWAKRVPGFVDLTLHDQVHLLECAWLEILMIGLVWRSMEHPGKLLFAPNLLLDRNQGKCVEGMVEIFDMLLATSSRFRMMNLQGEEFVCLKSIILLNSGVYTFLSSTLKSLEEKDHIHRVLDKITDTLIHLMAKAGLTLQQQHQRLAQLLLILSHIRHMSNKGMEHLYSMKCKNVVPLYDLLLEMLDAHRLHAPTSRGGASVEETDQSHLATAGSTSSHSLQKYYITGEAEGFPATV
Progesterone receptor (Homo sapiens), sequence (P06401 whole entry, looked up): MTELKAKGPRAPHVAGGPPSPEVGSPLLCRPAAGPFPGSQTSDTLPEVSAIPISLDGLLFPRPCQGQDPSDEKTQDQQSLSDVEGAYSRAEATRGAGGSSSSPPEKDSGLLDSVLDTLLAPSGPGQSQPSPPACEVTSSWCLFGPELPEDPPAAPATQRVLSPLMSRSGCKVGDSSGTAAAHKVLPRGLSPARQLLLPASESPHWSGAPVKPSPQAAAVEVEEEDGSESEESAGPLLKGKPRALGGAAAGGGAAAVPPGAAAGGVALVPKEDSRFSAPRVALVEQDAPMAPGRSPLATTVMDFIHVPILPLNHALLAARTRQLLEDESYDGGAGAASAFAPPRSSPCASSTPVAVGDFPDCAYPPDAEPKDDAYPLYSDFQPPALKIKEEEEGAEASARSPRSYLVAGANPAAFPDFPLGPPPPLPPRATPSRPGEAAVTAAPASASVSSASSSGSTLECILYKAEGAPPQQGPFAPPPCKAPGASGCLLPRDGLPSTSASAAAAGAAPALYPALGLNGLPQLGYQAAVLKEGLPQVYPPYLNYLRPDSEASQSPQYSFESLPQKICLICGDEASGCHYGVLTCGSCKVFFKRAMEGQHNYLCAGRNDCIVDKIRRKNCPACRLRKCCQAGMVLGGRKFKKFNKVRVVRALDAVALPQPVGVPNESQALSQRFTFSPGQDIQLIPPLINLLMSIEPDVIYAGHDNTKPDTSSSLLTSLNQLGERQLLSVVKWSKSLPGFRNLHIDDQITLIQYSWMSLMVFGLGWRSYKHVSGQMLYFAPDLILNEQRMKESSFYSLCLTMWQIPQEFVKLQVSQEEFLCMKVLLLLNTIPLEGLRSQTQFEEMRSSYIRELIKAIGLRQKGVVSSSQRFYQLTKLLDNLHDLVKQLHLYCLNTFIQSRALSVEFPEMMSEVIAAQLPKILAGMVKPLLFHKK
Androgen receptor (Homo sapiens), sequence (P10275 whole entry, looked up): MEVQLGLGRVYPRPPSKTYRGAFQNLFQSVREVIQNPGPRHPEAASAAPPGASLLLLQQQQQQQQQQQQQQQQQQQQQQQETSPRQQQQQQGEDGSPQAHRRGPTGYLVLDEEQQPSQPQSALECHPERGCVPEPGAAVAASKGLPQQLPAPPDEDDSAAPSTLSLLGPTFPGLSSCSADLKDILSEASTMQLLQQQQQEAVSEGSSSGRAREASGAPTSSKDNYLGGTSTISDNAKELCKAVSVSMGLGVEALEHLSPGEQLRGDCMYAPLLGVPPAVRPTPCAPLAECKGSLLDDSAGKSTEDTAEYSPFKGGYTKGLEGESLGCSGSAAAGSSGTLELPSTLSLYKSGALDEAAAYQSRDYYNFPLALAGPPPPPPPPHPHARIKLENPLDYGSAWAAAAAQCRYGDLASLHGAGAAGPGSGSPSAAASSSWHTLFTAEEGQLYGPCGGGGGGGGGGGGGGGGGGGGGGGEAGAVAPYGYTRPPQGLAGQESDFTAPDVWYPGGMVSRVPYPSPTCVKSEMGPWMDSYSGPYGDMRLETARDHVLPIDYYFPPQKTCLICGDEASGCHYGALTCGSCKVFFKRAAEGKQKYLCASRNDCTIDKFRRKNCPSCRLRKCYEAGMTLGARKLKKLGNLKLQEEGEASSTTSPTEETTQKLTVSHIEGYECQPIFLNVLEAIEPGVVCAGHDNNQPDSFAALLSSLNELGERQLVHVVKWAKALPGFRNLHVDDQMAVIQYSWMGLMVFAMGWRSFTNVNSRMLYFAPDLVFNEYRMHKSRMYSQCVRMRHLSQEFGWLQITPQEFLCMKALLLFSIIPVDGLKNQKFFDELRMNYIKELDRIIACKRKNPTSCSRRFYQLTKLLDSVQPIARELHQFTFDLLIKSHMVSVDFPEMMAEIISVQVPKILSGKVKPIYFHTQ
Thyrotropin receptor (Homo sapiens), sequence (P16473 whole entry, looked up): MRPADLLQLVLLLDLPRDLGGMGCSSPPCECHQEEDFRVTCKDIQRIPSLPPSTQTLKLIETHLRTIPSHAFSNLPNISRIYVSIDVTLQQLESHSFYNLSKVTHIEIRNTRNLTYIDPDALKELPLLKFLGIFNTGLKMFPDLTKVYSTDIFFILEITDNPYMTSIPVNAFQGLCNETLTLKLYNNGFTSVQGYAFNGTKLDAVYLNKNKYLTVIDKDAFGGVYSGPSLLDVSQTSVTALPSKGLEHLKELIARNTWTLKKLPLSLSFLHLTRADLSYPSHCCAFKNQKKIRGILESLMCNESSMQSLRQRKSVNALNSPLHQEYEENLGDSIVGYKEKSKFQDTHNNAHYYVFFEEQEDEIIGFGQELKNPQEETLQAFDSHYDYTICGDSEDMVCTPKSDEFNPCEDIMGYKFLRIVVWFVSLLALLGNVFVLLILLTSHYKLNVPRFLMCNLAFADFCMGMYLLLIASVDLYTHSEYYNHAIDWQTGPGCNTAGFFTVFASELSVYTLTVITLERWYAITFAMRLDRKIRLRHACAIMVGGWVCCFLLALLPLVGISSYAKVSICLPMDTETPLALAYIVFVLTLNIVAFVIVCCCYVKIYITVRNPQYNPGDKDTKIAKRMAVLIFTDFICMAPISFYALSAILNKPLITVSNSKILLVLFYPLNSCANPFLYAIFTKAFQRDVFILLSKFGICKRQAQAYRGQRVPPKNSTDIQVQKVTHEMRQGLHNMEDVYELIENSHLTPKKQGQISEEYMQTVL

SC1CCCCC1
not listed: [14] | [15] | [16] | [17] | [18] | [19]
inactive: all other assays above

c1ccc(-c2ccc(C(c3ccccc3)n3ccnc3)cc2)cc1 (stereo unspecified)
inactive: [14] | [3] | [5] | [16] | [17] | [9] | [12]
active: [1] 29.8 µM | [15] 5.96 µM | [7] 9.44 µM | [8] 16.8 µM | [13] 18.8 µM

CC(C)(c1ccc(Oc2ccc(N)cc2)cc1)c1ccc(Oc2ccc(N)cc2)cc1
active: [5] 54.5 µM | [15] 27.3 µM | [13] 48.6 µM
not listed: [1] | [2] | [4] | [7] | [9] | [11]
inactive: all other assays above

NCc1cccc(C2CCN(C(=O)c3ccc(C#Cc4ccccc4F)o3)CC2)c1
active: [2] 61.1 µM | [15] 68.6 µM | [7] 48.6 µM | [8] 61.1 µM
inactive: [18] | [14] | [9] | [10] | [19]

CC(Cc1ccc(O)c(O)c1)C(C)Cc1ccc(O)c(O)c1 (stereo unspecified)
active: [13] 54.5 µM
not listed: [1] | [2] | [10] | [15] | [18] | [19]
inactive: all other assays above

O=C1CCC/C=C\CCCCCCCCCC1
active: [15] 48.6 µM
not listed: [1] | [7] | [8] | [11] | [14] | [17] | [18]
inactive: all other assays above

CCN(CC)c1ccc(C=O)c(O)c1
inactive: [14] | [3] | [4] | [5] | [6] | [7] | [8] | [11] | [12]
active: [18] 43.3 µM

CCCCCN=C(N)N/N=C/c1c[nH]c2ccc(OC)cc12
active: [1] 16.8 µM | [4] 29.8 µM | [5] 33.5 µM | [7] 23.7 µM | [8] 16.8 µM | [16] 26.8 µM | [17] 23.9 µM | [11] 18.8 µM | [12] 11.9 µM | [13] 29.8 µM
inactive: [3] | [10]

CCOc1ccc([N+](=O)[O-])cc1
active: [14] 24.7 µM | [15] 27.7 µM | [12] 55.3 µM
inactive: [2] | [5] | [16] | [9] | [10] | [19] | [11]

CC(=O)Nc1ccc(N=Nc2cc(C)ccc2O)cc1
inactive: [1] | [14] | [6] | [7] | [16] | [9] | [12]
active: [5] 15.4 µM | [13] 68.6 µM

CCCCCCCC/C=C\CCCCCCCC(=O)N(CCO)CCO
active: [13] 68.3 µM
inactive: [2] | [14] | [3] | [4] | [5] | [6] | [16] | [17] | [12]

CC(=O)N(C)C
inactive: [7]

CC1=C(/C=C/C(C)=C/C=C/C(C)=C\C(=O)O)C(C)(C)CCC1
active: [1] 9.72 µM
not listed: [3] | [4] | [7] | [13] | [15] | [18] | [19]
inactive: all other assays above

O=C1CCCCCCCCCCCCCC1
not listed: [1] | [2] | [4] | [18]
inactive: all other assays above

c1ccc(-c2nc3ccccc3[nH]2)cc1
inactive: [14] | [3] | [4] | [5] | [6] | [7] | [8] | [9] | [10] | [12]
